# In PubChem BioAssay AID743294 (Broad Institute, 2014):
# Potency and affinity values are given separately. The source made the active and inactive calls.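 The calls were made as follows: active = compounds lowering fluorescence whose fitted half-maximal dose is at most twice the top valid dose; inconclusive = flat fit between -70% and -30%, or poor curve fit; inactive = the rest.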
# Biological target: Caspase-8 (Homo sapiens) (UniProt Q14790)
# Assay: inhibitors of purified CASP8 protease – biochemical, Z-IETD-R110 fluorescence, cherry-picked samples, selectivity assay for caspase-6 inhibitor project, dose response (AID 743294)
# Sequence of Caspase-8 (Homo sapiens) (Q14790 whole entry, looked up): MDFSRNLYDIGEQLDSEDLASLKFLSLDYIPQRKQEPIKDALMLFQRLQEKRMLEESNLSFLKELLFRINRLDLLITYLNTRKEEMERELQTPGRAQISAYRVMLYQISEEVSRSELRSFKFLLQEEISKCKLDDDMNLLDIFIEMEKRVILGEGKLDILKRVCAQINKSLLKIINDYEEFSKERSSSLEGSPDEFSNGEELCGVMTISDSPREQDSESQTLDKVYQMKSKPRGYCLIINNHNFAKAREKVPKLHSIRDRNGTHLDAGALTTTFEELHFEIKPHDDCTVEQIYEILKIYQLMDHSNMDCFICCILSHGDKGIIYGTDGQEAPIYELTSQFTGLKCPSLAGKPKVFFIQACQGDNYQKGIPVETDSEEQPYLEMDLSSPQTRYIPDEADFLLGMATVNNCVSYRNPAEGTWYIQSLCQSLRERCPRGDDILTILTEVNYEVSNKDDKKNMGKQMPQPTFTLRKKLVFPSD
row,Compound,outcome
1,CN1CCc2cc3c(c4c2C1Cc1ccccc1-4)OCO3 (configuration not stated),inactive
2,CC(Cc1ccc(O)cc1)NCC(O)c1ccc(O)c(O)c1 (configuration not stated),inactive
